Measurements as given in PubChem BioAssay AID1159580 (chemical genetic matrix, 2015).
Several values for one entry are separate records, joined by “and”; a condition that tells them apart may be missing. Identical values can stand only once. Screen size: about 5,500 compounds; about 2,000 (36%) were called active. Inconclusive results (about 18%) are left out. Cut-off read from the data, not from the text of the source: active = normalized growth mostly below about 0.91 (no sharp cut-off); inconclusive = no clear call, values can overlap the other calls; inactive = mostly above about 0.92. Some of the results follow.

Assay: chemical genetic growth profiling, strain panel (AID 1159580);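 note: tested at 20 µM; growth read once vehicle control cultures reached saturation at 30 °C; 1 = growth at the plate median or of vehicle wells; lower values mean less growth of the strain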
Settings: S. cerevisiae deletion strains, growth OD

Measured: normalized growth

CCOc1ccc(C(=O)c2ccc(O)c(O)c2O)cc1
active: locus YAL021C, strain ccr4, active compounds read low 0.754 | locus YAL026C, strain drs2, active compounds read low 0.844 | locus YBL061C, strain skt5, active compounds read low 0.898 | locus YBR023C, strain chs3, active compounds read low 0.84 | locus YBR231C, strain swc5, active compounds read low 0.829 | locus YBR279W, strain paf1, active compounds read low 0.927 | locus YCL029C, strain bik1, active compounds read low 0.857 | locus YCL061C, strain MRC1, active compounds read low 0.908 | locus YDL074C, strain BRE1, active compounds read low 0.741 | locus YDL101C, strain DUN1, active compounds read low 0.849 | locus YDL134C, strain PPH21, active compounds read low 0.853 | locus YDL185W, strain tfp1, active compounds read low 0.845 | locus YDL192W, strain arf1, active compounds read low 0.868 | locus YDR069C, strain doa4, active compounds read low 0.703 | locus YDR101C, strain arx1, active compounds read low 0.911 | locus YDR137W, strain rgp1, active compounds read low 0.701 | locus YDR162C, strain NBP2, active compounds read low 0.823 | locus YDR318W, strain mcm21, active compounds read low 0.907 | locus YDR334W, strain swr1, active compounds read low 0.877 | locus YDR335W, strain msn5, active compounds read low 0.858 | locus YDR502C, strain sam2, active compounds read low 0.861 | locus YEL003W, strain gim4, active compounds read low 0.893 | locus YEL061C, strain CIN8, active compounds read low 0.901 | locus YER015W, strain faa2, active compounds read low 0.883 | locus YER111C, strain swi4, active compounds read low 0.72 | locus YFR010W, strain ubp6, active compounds read low 0.854 | locus YGL086W, strain mad1, active compounds read low 0.86 | locus YGL173C, strain kem1, active compounds read low 0.853 | locus YGL248W, strain PDE1, active compounds read low 0.837 | locus YGR078C, strain PAC10, active compounds read low 0.821 | locus YGR135W, strain pre9, active compounds read low 0.85 | locus YHR027C, strain rpn1, active compounds read low 0.869 | locus YHR030C, strain SLT2, active compounds read low 0.824 | locus YHR079C, strain IRE1 (second series), active compounds read low 0.902 | locus YHR129C, strain ARP1, active compounds read low 0.826 | locus YHR142W, strain chs7, active compounds read low 0.786 | locus YHR200W, strain rpn10, active compounds read low 0.886 | locus YJL095W, strain BCK1 (second series), active compounds read low 0.908 | locus YJL095W, strain BCK1, active compounds read low 0.784 and 0.833 | locus YJL164C, strain tpk1, active compounds read low 0.877 | locus YJL187C, strain SWE1 (second series), active compounds read low 0.632 | locus YJL187C, strain SWE1, active compounds read low 0.915 | locus YJR066W, strain TOR1, active compounds read low 0.812
inactive: locus YAL030W, strain snc1, active compounds read low 0.936 | locus YBR009C, strain hhf1, active compounds read low 0.926 | locus YBR021W, strain FUR4, active compounds read low 0.926 | locus YBR171W, strain sec66, active compounds read low 0.899 | locus YBR229C, strain ROT2, active compounds read low 0.979 | locus YCL011C, strain gbp2, active compounds read low 0.945 | locus YCL016C, strain dcc1, active compounds read low 0.919 | locus YCL069W, strain vba3, active compounds read low 0.96 | locus YCR088W, strain abp1, active compounds read low 0.949 | locus YDL005C, strain med2, active compounds read low 0.973 | locus YDL035C, strain GPR1, active compounds read low 0.899 | locus YDL040C, strain nat1, active compounds read low 0.971 | locus YDR001C, strain nth1, active compounds read low 0.963 | locus YDR159W, strain sac3, active compounds read low 0.924 | locus YDR195W, strain ref2 1.04 | locus YDR297W, strain sur2, active compounds read low 0.928 | locus YDR388W, active compounds read low 0.955 | locus YDR392W, strain spt3, active compounds read low 0.87 | locus YEL037C, strain rad23, active compounds read low 0.928 | locus YEL061C, strain CIN8 (second series), active compounds read low 0.958 | locus YER016W, strain bim1, active compounds read low 0.924 | locus YER110C, active compounds read low 0.989 | locus YER155C, strain BEM2 (second series), active compounds read low 0.902 | locus YER155C, strain BEM2, active compounds read low 0.991 | locus YER167W, strain BCK2, active compounds read low 0.953 | locus YGL078C, strain dbp3, active compounds read low 0.965 | locus YGL167C, strain pmr1, active compounds read low 0.917 | locus YGL227W, strain vid30, active compounds read low 0.982 | locus YGL240W, strain doc1, active compounds read low 0.955 | locus YGL253W, strain hxk2, active compounds read low 0.928 | locus YGR252W, strain gcn5, active compounds read low 0.861 | locus YHR013C, strain ard1, active compounds read low 0.852 | locus YHR079C, strain IRE1, active compounds read low 0.898 | locus YHR094C, strain hxt1, active compounds read low 0.993 | locus YIL066C, strain RNR3, active compounds read low 0.88 | locus YIL073C, strain SPO22, active compounds read low 0.848 | locus YIL125W, strain kgd1, active compounds read low 0.951 | locus YIR030C, strain dcg1, active compounds read low 0.976 | locus YJL092W, strain hpr5, active compounds read low 0.955 | locus YJL115W, strain asf1, active compounds read low 0.966 | locus YJL129C, strain trk1, active compounds read low 0.944 | locus YJL134W, strain LCB3, active compounds read low 0.968 | locus YJL154C, strain vps35, active compounds read low 0.953 | locus YJL166W, strain qcr8, active compounds read low 0.933 | locus YJL168C, strain set2, active compounds read low 0.963
